In experiment [1] the target is Rap guanine nucleotide exchange factor 3 (Homo sapiens) (UniProt O95398). The experiment in a line: Confirmatory qHTS for agonist of cAMP-regulated guanine nucleotide exchange factor 3 (EPAC1) (AID 1645881).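 Also: EPAC1 catalysed release of BODIPY-GDP from Rap1B seen as fluorescence loss; 100% = effect of cAMP agonist control; nearly all actives have a fitted effect of over 75% in size.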 Conditions: EPAC1 Rap1B BODIPY-GDP exchange fluorescence; series mostly up to 154 µM. A general note: qHTS replaces the single test concentration by a dilution series.
Rap guanine nucleotide exchange factor 3 (Homo sapiens), sequence (O95398 whole entry, looked up): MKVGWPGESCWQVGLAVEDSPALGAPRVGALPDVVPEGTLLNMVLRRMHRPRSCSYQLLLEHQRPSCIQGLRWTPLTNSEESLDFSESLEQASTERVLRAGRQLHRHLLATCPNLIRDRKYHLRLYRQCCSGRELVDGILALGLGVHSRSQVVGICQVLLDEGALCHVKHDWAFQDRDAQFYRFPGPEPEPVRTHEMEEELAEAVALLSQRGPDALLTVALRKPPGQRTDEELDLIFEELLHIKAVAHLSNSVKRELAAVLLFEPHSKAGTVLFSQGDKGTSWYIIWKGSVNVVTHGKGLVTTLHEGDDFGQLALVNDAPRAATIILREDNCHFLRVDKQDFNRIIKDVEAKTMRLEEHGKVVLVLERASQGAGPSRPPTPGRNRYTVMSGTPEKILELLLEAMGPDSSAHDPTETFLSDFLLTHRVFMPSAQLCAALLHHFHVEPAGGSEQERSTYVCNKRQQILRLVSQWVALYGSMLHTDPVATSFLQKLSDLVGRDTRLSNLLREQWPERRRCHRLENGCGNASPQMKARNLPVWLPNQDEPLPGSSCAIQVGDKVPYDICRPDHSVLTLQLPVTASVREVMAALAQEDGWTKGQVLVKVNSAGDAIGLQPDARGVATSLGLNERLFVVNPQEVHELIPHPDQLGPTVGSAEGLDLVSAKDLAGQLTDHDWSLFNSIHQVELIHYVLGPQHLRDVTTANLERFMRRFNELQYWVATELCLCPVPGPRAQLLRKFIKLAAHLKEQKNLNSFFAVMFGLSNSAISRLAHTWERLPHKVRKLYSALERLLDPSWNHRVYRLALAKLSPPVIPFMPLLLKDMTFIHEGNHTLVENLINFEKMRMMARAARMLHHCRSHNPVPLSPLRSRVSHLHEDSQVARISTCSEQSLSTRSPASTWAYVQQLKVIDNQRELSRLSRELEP

In experiment [2] the target is Rap guanine nucleotide exchange factor 4 (Homo sapiens) (UniProt Q8WZA2). The experiment in a line: Confirmatory qHTS for agonist of cAMP-regulated guanine nucleotide exchange factor 4 (EPAC2) (AID 1645884).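 Also: nucleotide exchange releases bodipy-GDP from Rap1 and this lowers its fluorescence; % is scaled to controls: 0 for no effect and ±100 for the full control effect; nearly all actives have a fitted effect of over 65% in size.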 Particulars: EPAC2 GEF activity, Rap1B-BODIPY-GDP fluorescence; series mostly up to 154 µM.
Rap guanine nucleotide exchange factor 4 (Homo sapiens), sequence (Q8WZA2 whole entry, looked up): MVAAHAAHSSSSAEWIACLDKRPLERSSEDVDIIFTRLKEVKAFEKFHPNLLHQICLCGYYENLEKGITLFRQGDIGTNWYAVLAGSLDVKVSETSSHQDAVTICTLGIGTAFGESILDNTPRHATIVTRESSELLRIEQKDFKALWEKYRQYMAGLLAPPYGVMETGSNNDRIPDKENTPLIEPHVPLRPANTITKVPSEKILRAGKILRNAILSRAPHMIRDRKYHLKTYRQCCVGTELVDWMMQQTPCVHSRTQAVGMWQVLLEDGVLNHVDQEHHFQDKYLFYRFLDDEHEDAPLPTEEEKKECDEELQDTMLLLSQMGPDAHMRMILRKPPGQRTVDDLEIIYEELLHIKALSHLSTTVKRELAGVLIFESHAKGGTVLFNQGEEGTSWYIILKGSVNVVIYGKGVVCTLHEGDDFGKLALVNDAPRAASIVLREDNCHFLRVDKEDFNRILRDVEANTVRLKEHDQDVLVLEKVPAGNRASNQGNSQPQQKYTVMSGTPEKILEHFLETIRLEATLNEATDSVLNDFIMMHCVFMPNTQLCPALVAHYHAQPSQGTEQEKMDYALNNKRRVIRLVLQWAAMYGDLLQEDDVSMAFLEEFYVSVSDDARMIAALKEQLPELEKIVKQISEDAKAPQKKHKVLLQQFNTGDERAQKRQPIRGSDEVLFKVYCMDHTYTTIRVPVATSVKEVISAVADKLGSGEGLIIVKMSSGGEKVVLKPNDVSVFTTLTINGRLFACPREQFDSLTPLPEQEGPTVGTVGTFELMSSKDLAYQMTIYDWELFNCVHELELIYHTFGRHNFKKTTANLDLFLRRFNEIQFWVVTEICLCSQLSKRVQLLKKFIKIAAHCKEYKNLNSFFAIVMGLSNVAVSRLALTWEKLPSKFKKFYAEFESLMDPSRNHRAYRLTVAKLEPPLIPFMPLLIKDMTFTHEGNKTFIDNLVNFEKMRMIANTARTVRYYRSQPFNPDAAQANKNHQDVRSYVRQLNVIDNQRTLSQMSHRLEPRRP
Experiment [3] shares this target. Put plainly: Confirmatory qHTS for antagonist of cAMP-regulated guanine nucleotide exchange factor 4 (EPAC2) (AID 1645885). Also: nearly all actives have a fitted effect of over 25% in size. Also: potency is read from the fitted curve at half-maximal effect. As to activity change, negative = inhibition: % is scaled to controls: 0 for no effect and ±100 for the full control effect. Particulars: EPAC2 Rap1B-BODIPY-GDP exchange fluorescence, biochemical; series mostly up to 12.7 µM.
Experiment [4] concerns the target Rap guanine nucleotide exchange factor 3 (Homo sapiens) (UniProt O95398). Put plainly: Counterscreen qHTS for antagonist of cAMP-regulated guanine nucleotide exchange factor 3 (EPAC1) (AID 1645888).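 Also: fluorescence loss as bound BODIPY-GDP is released from Rap1B; % of control where 0% means no effect.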 Conditions: Rap1B-BODIPY-GDP nucleotide exchange, fluorescence; series mostly up to 154 µM. In a few lines:
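Rap1B–BODIPY-GDP (250 nM) with 50 uM GDP; compounds pin-transferred to 9.74 nM–152 uM final (activator) or from 7.32 nM upwards (inhibitor). Fluorescence Ex/Em 480/540 nm read at 5 and 30 min, then after adding cAMP or buffer, at room temperature.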
On the technique in general: The purpose of a counterscreen is to sort out artefacts and off-target activity.

SMILES strings stand for the structures. Records with an inconclusive call do not appear. Unmarked numbers belong to inactive results. Activity calls are given as the source filed them. Calls follow the shape of the dose curve; as a rule, active = well fitted curve in the direction sought with a large enough effect; inconclusive = small, poorly fitted or top-dose-only effect, or another doubt; inactive = no such curve, though single readings can be large; an effect the other way counts as inactive or inconclusive.

Regarding `O=C1Cc2ccccc2C(=O)N1`, the Potency result in experiment [1], in experiment [2], in experiment [3] and in experiment [4] was “inactive” in each case.
For `CCOc1ccc(S(=O)(=O)Nc2ccc(F)cc2)c(C)c1C`, the Potency entry in experiment [1], in experiment [2], in experiment [3] and in experiment [4] was “inactive” throughout.
`O=c1c2ccccc2nc(N/N=C/c2c(O)ccc3ccccc23)n1O`: the Potency entry in experiment [1], in experiment [2], in experiment [3] and in experiment [4] was “inactive” in each case.
`Cn1cccc1C(=O)NC(=O)COC(=O)c1ccc(S(C)(=O)=O)c([N+](=O)[O-])c1`: the Potency result in experiment [1] and in experiment [3] was “inactive” in each case. The activation in experiment [2] is -3.13% [at 17.1 µM, percent relative to cAMP agonist control]. For the same compound, the activity change, negative = inhibition in experiment [4] was -20.5% [at 30.8 µM].
Consider `Cc1ccc(C)c(-c2ccc(=O)n(Cc3c(F)cccc3Cl)n2)c1`, for which the Potency entry in experiment [1], in experiment [2], in experiment [3] and in experiment [4] was “inactive” each time.
Consider `NC(=O)c1c(NC(=O)CN2CCN(S(=O)(=O)c3ccccc3)CC2)sc2c1CCC2`, for which the Potency result in experiment [1], in experiment [2], in experiment [3] and in experiment [4] was “inactive” each time.
On to `Cc1cccc(NC(=O)CN2C(=O)S/C(=C\c3cccn3-c3cccc(C(=O)O)c3)C2=O)c1`, for which the Potency entry in experiment [1], in experiment [2], in experiment [3] and in experiment [4] was “inactive” each time.
`O=C(NC1(O)C(=O)c2ccccc2C1=O)c1ccc(C(F)(F)F)cc1`: the Potency result in experiment [1], in experiment [2], in experiment [3] and in experiment [4] was “inactive” throughout.
Turning to `O=C1C=C(NS(=O)(=O)c2ccccc2)C(=O)c2ccccc21`, the Potency result in experiment [1], in experiment [2], in experiment [3] and in experiment [4] was “inactive” in each case.
With `CCc1cc(C(=O)Nc2ccc(S(=O)(=O)NC3=NCCCCC3)cc2)sc1C`, the Potency result in experiment [1] and in experiment [3] was “inactive” in each case. For the same compound, in experiment [2], the activation is 5.65% [at 17.1 µM, percent relative to cAMP agonist control]. Besides, the activity change, negative = inhibition in experiment [4] is 4.61% [at 30.8 µM].
For the compound `O=C(/C=C/c1ccccc1Cl)c1ccc(O)cc1`, the Potency result in experiment [1] and in experiment [3] was “inactive” in each case. The activation in experiment [2] is 13.2% [at 17.1 µM, percent relative to cAMP agonist control]. In addition, the activity change, negative = inhibition in experiment [4] is 8.95% [at 30.8 µM].
As for `CC(C)Cc1ccc(CN2CCCC(NC(=O)c3cnc4ccccn4c3=O)C2)cc1` (stereo not drawn), the Potency result in experiment [1] and in experiment [3] was “inactive” each time. In addition, the activation in experiment [2] was 12.4% [at 17.1 µM, percent relative to cAMP agonist control]. Further, the activity change, negative = inhibition in experiment [4] was 5.64% [at 30.8 µM].
As for `CCOc1cccc(CNc2ccc(O)cc2)c1OCc1ccc(Cl)cc1Cl`, the Potency result in experiment [1], in experiment [2], in experiment [3] and in experiment [4] was “inactive” each time.
Regarding `CN(C)C(=O)c1cccc(-c2cnc3c(NC=O)cc(-c4ccccc4Cl)cn23)c1`, the Potency entry in experiment [1], in experiment [2], in experiment [3] and in experiment [4] was “inactive” in each case.
Turning to `CCOc1ccc(C(=O)N2CC(=O)Nc3ccc(C)cc3C2c2ccc(F)cc2)cc1OCC` (stereo not drawn), the Potency entry in experiment [1], in experiment [2] and in experiment [4] was “inactive” each time. Moreover, in experiment [3], the outcome was “inactive [at 12.7 µM]”.
Take `CCc1ccc2c(c1)NC(=O)C2(C)Cc1ccc(F)cc1` (stereo not drawn): the Potency entry in experiment [1] and in experiment [3] was “inactive” throughout. Besides, in experiment [2], the activation was 12.7% [at 17.1 µM, percent relative to cAMP agonist control]. Also, the activity change, negative = inhibition in experiment [4] is 16.2% [at 30.8 µM].
As to `CCn1c(SCC(=O)N/N=C/C=C/c2ccco2)nnc1-c1ccccc1`, the Potency result in experiment [1], in experiment [2], in experiment [3] and in experiment [4] was “inactive” each time.
With `Cc1cc(N2CCOCC2)ccc1/C=C1/SC(=O)NC1=O`, the Potency entry in experiment [1], in experiment [2], in experiment [3] and in experiment [4] was “inactive” throughout.
As for `CCOC(=O)c1c(C)oc2c1c(C=NCCO)c(O)c1ccccc12`, the Potency entry in experiment [1] and in experiment [3] was “inactive” in each case. In experiment [2], the activation is 10.2% [at 17.1 µM, percent relative to cAMP agonist control]. Moreover, the activity change, negative = inhibition in experiment [4] was 33.4% [at 30.8 µM].
Regarding `O=C(CSc1nc(O)cc(=O)n1-c1ccccc1)Nc1ccc2c3c(cccc13)CC2`, the Potency entry in experiment [1] and in experiment [3] was “inactive” throughout. Moreover, in experiment [2], the activation was 0% [at 17.1 µM, percent relative to cAMP agonist control]. Moreover, the activity change, negative = inhibition in experiment [4] was -9.82% [at 30.8 µM].
In the case of `Cc1cccc(N(Cc2ccccc2)C(=O)CSC(C)C(=O)Nc2cc(C)on2)c1` (stereo not drawn), the Potency entry in experiment [1], in experiment [2] and in experiment [4] was “inactive” throughout. Further, the Potency in experiment [3] is 95.3 µM (active).
In the case of `CC(C)CC(NS(=O)(=O)OCC(Cl)(Cl)Cl)c1ccccc1` (stereo not drawn), the Potency entry in experiment [1] and in experiment [3] was “inactive” each time. For the same compound, the activation in experiment [2] is 5.17% [at 17.1 µM, percent relative to cAMP agonist control]. The activity change, negative = inhibition in experiment [4] was -22.9% [at 30.8 µM].
For `CCOC(=O)c1c(C)oc2nc(C)nc(N(C)Cc3ccccc3)c12`, the Potency result in experiment [1], in experiment [2] and in experiment [4] was “inactive” throughout. Also, the outcome in experiment [3] was “inactive [at 12.7 µM]”.
As for `COc1ccccc1-c1nnc(SCC(=O)c2ccc(C3CCCCC3)cc2)n1Cc1ccco1`, the Potency result in experiment [1], in experiment [2], in experiment [3] and in experiment [4] was “inactive” in each case.
For the compound `C/C(=N\NC(=O)c1ccc(O)cc1)c1cccc(NC(=O)c2ccc(Cl)cc2)c1`, the Potency entry in experiment [1], in experiment [2], in experiment [3] and in experiment [4] was “inactive” throughout.
For `COc1ccc(OC)c(NC(=O)CSc2nc(O)cc(=O)n2CC(C)C)c1`, the Potency result in experiment [1], in experiment [2], in experiment [3] and in experiment [4] was “inactive” each time.
`Cc1noc(NS(=O)(=O)c2ccc(N/C=C\C(=O)c3cccc4ccccc34)cc2)c1C`: the Potency result in experiment [1], in experiment [2], in experiment [3] and in experiment [4] was “inactive” each time.
